From PubChem BioAssay (EPA / NIEHS)
The source made the active and inactive calls. The calls were made as follows: active = hit-call score of the fitted dose curve at least 0.9, where 1 is the maximum; inactive = score below 0.9.

Assays:
[1] = APR_HepG2_CellCycleArrest_24hr: Apredica 24-hour HepG2 Assay for Cell Cycle Arrest (AID 2282905); conditions: imaging, actives raise or lower the signal;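 also: cell cycle arrest scored as ratio of 2N to 4N nuclear DNA content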
Method in brief: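 Compounds (0.39 to 200 uM, final DMSO 0.5% v/v) are applied to HepG2 cells for 24 hours; cells are then fixed, permeabilized and nuclei labeled with Hoechst 33342. Automated imaging measures DNA content, and activity is fitted in both directions against DMSO.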

[2] = APR_HepG2_NuclearSize_24hr: Apredica 24-hour HepG2 Assay for Nuclear Size (AID 2282907); conditions: high-content imaging, actives raise or lower the signal
Method in brief: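 Nuclear size is measured by fluorescence high-content imaging of Hoechst-labelled HepG2 nuclei after 24 hr of treatment (0.39–200 uM, 0.5% DMSO). Cells are fixed in 3.7% formaldehyde before staining, and DMSO serves as the baseline for bidirectional curve fitting.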

[3] = APR_HepG2_CellLoss_24hr: Apredica 24-hour HepG2 Assay for Cell Loss (AID 2282908); conditions: high-content imaging;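 as to AC50: fit in both directions so a hit may be cell loss or gain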
Method in brief: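 Nuclear count serves as the viability measure: treated cells are fixed, permeabilized and labelled with Hoechst 33342, and six images per well are analysed to identify valid nuclei. Doses span 0.39–200 uM, and activity in either direction is scored against DMSO.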

[4] = APR_HepG2_MicrotubuleCSK_24hr: Apredica 24-hour HepG2 Assay for Microtubule CSK Stabilty (AID 2282909); conditions: HepG2 microtubule cytoskeleton imaging, actives raise or lower the signal
Method in brief: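 Compounds were applied to HepG2 cells for 24 hours across 0.39–200 uM in duplicate, with final DMSO at 0.5% v/v. Fixed, permeabilized cells were labeled for alpha-tubulin and nuclei, and tubulin fluorescence was quantified by imaging, fitted bidirectionally against DMSO.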

[5] = APR_HepG2_MitoticArrest_24hr: Apredica 24-hour HepG2 Assay for Mitotic Arrest (AID 2282910); conditions: high-content imaging, actives raise or lower the signal
Method in brief: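 Treatment lasted 24 hr in the human HepG2 line at 0.39–200 uM, solvent held at 0.5% DMSO. Fixed cells were stained with Hoechst 33342 and anti-phospho-histone H3, imaged at 20x, and analysed by gain- or loss-of-signal fitting against DMSO.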

[6] = APR_HepG2_MitoMembPot_24hr: Apredica 24-hour HepG2 Assay for Mitochondrial Membrane Potential (AID 2282911); conditions: imaging, actives raise or lower the signal
Method in brief: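 HepG2, 24 hr dosing, 10 concentrations 0.39–200 uM, 0.5% DMSO final. Live-cell MitoTracker Red CMXRos 250 nM 30 min, then 3.7% formaldehyde fix. HCS fluorescence imaging, 20x; bidirectional fit vs DMSO baseline.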

[7] = APR_HepG2_MitoMass_24hr: Apredica 24-hour HepG2 Assay for Mitochondrial Mass (AID 2282912); conditions: high-content imaging, actives raise or lower the signal
Method in brief: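 After 24 hr of treatment at 0.39 to 200 uM, HepG2 cells take up 250 nM MitoTracker Red CMXRos for 30 min and are then fixed with 3.7% formaldehyde. Per-well images are quantified, and any change in either direction is scored against solvent.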

[8] = APR_HepG2_p53Act_24hr: Apredica 24-hour HepG2 Assay for p53 Activation (AID 2282913); conditions: high-content imaging, actives raise or lower the signal;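 also: p53 protein immunofluorescence averaged per cell in HepG2 with Hoechst nuclei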
Method in brief: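 Read-out: Cy5 immunofluorescence for p53 in fixed, permeabilized HepG2, imaged by HCS with Hoechst-defined nuclei. Dosing was 24 hr at 0.39–200 uM in 0.5% DMSO. Curves were fitted bidirectionally relative to DMSO.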

[9] = APR_HepG2_CellCycleArrest_72hr: Apredica 72-hour HepG2 Assay for Cell Cycle Arrest (AID 2282914); conditions: high-content imaging, actives raise or lower the signal
Method in brief: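 HepG2, 72 hr exposure, 10-point 0.39–200 uM, duplicate, 0.5% DMSO final. Fix 3.7% formaldehyde 30 min RT, Triton X-100 0.5%, Hoechst 33342 2 ug/mL. ArrayScan 20x, six fields/well; DNA content per nucleus; bidirectional fit vs DMSO.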

[10] = APR_HepG2_CellLoss_72hr: Apredica 72-hour HepG2 Assay for Cell Loss (AID 2282915); conditions: high-content imaging
Method in brief: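 HepG2 cells were exposed for 72 hr to compounds at 0.39–200 uM (ten concentrations, duplicate) in 0.5% v/v final DMSO. Nuclei were stained with Hoechst 33342 after 3.7% formaldehyde fixation, imaged at 20x, and counted; fits bidirectional versus DMSO.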

[11] = APR_HepG2_P-H2AX_72hr: Apredica 72-hour HepG2 Assay for H2AX Phosphorylation (AID 2282916); conditions: imaging, actives raise or lower the signal;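 also: phospho-histone H2A.x immunostain intensity per cell marking DNA damage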
Method in brief: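 Human hepatoma HepG2 cells are dosed across ten concentrations (0.39 to 200 uM, 0.5% v/v DMSO) and incubated 72 hr. Phospho-histone H2A.x is then detected by antibody staining alongside c-Jun and Hoechst, and quantified by automated fluorescence imaging.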

[12] = APR_HepG2_MitoMembPot_72hr: Apredica 72-hour HepG2 Assay for Mitochondrial Membrane Potential (AID 2282917); conditions: imaging, actives raise or lower the signal
Method in brief: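 HepG2 cells exposed 72 h to compounds at 0.39–200 uM (0.5% v/v DMSO, duplicates); MitoTracker Red CMXRos 250 nM loaded 30 min before 3.7% formaldehyde fixation, imaged by HCS fluorescence. Bidirectional fit versus DMSO.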

[13] = APR_HepG2_MitoticArrest_72hr: Apredica 72-hour HepG2 Assay for Mitotic Arrest (AID 2282918); conditions: high-content imaging, actives raise or lower the signal
Method in brief: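 HepG2, 72 hr exposure, 0.39–200 uM in duplicate, 0.5% v/v DMSO final. Formaldehyde-fixed, Triton-permeabilized, anti-phospho-histone H3/FITC plus Hoechst. ArrayScan imaging at 20x; curves fit bidirectionally against DMSO baseline.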

[14] = APR_HepG2_MicrotubuleCSK_72hr: Apredica 72-hour HepG2 Assay for Microtubule CSK Stabilty (AID 2282919); conditions: HepG2 microtubule cytoskeleton, high-content imaging, actives raise or lower the signal
Method in brief: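 Ten-point dosing (0.39–200 uM, 0.5% DMSO) of HepG2 for 72 hr, with taxol as the cytoskeletal positive control. The cells were formaldehyde-fixed and then stained with alpha-tubulin/Cy5 and Hoechst. Imaging at 20x used a −2 um Z offset for tubulin.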

[15] = APR_HepG2_P-H2AX_24hr: Apredica 24-hour HepG2 Assay for H2AX Phosphorylation (AID 2282920); conditions: high-content imaging, actives raise or lower the signal
Method in brief: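 HCS fluorescence imaging of phospho-H2A.x immunostain (with Hoechst 33342 nuclear counterstain) in HepG2 after 24 hr compound exposure; 10 concentrations, 0.39–200 uM, duplicate wells, 0.5% v/v DMSO. Gain or loss of signal fitted relative to DMSO baseline.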

[16] = APR_HepG2_StressKinase_72hr: Apredica 72-hour HepG2 Assay for Stress Kinase (AID 2282921); conditions: HepG2 stress kinase (phospho-c-Jun) imaging, actives raise or lower the signal
Method in brief: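 After a 72 h compound treatment spanning 0.39 to 200 uM, formaldehyde-fixed cells are labelled for phosphorylated c-Jun and nuclei, imaged by automated fluorescence microscopy, and activity is fitted in both directions relative to DMSO controls.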

[17] = APR_HepG2_StressKinase_24hr: Apredica 24-hour HepG2 Assay for Stress Kinase (AID 2282922); conditions: HepG2 stress kinase (phospho-c-Jun) imaging, actives raise or lower the signal
Method in brief: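 After 24 hr compound treatment (up to 200 uM, final DMSO 0.5% v/v), HepG2 cells are fixed and multiplex-labeled; phospho-c-Jun intensity is captured by high-content fluorescence imaging and analyzed relative to DMSO.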

[18] = APR_HepG2_p53Act_72hr: Apredica 72-hour HepG2 Assay for p53 Activation (AID 2282923); conditions: high-content imaging, actives raise or lower the signal;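 also: average cellular p53 protein immunofluorescence intensity in HepG2 cells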
Method in brief: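 Imaging-based endpoint: after 72 hr compound exposure (up to 200 uM, 0.5% DMSO), fixed and permeabilized monolayers were labelled with anti-p53 antibody and imaged; signal change in either direction was fitted relative to DMSO controls.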

[19] = APR_HepG2_MitoMass_72hr: Apredica 72-hour HepG2 Assay for Mitochondrial Mass (AID 2282924); conditions: high-content imaging, actives raise or lower the signal;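 also: MitoTracker Red CMXRos stain intensity per cell imaged as mitochondrial mass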
Method in brief: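 Steps: treat HepG2 72 hr (0.39–200 uM, duplicate wells); load MitoTracker Red CMXRos, 250 nM, 30 min; fix with 3.7% formaldehyde, permeabilise with 0.5% Triton X-100; capture images, nuclei via Hoechst 33342; fit bidirectionally against DMSO.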

[20] = APR_HepG2_NuclearSize_72hr: Apredica 72-hour HepG2 Assay for Nuclear Size (AID 2282925); conditions: high-content imaging, actives raise or lower the signal
Method in brief: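 Compounds (0.39–200 uM, final DMSO 0.5%) were applied to HepG2 for 72 hr. Cells were then formaldehyde-fixed, permeabilized and labelled with Hoechst 33342. Nuclear diameter was quantified from six images per well.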

Measured: AC50

CO[C@H]1/C=C/O[C@@]2(C)Oc3c(C)c(O)c4c(O)c(c(/C=N/N5CCN(C)CC5)c(O)c4c3C2=O)NC(=O)/C(C)=C\C=C\[C@H](C)[C@H](O)[C@@H](C)[C@@H](O)[C@@H](C)[C@H](OC(C)=O)[C@@H]1C
active: [10] 45.2 µM | [13] 46.2 µM
inactive: all other assays above

CC(C)(c1cc(Br)c(O)c(Br)c1)c1cc(Br)c(O)c(Br)c1
active: [1] 77 µM | [3] 92.1 µM | [5] 96.3 µM | [6] 66.1 µM | [9] 82.9 µM | [10] 56.7 µM | [11] 63.3 µM | [13] 69 µM | [15] 70.7 µM | [18] 47.8 µM | [19] 51.4 µM | [20] 77.7 µM
inactive: [2] | [4] | [7] | [8] | [12] | [14] | [16] | [17]

CC/C(=C(/CC)c1ccc(O)cc1)c1ccc(O)cc1
active: [1] 20.9 µM | [3] 90.9 µM | [5] 50 µM | [7] 46 µM | [8] 33.8 µM | [9] 31.3 µM | [10] 79.5 µM | [11] 68 µM | [12] 71.6 µM | [13] 91.2 µM | [15] 33.1 µM | [18] 74.1 µM
inactive: [2] | [4] | [6] | [14] | [17] | [19] | [20]

O=C(O)c1ccccc1-n1cc(C(=O)O)c(=O)c2cc(Nc3c(F)cc(F)cc3Cl)c(Cl)cc21
not listed: [16]
inactive: all other assays above

CC(O)CC(C)(C)O (centres undefined)
active: [10] 70.6 µM | [12] 1.62 µM
not listed: [16]
inactive: all other assays above

CC(C)(O)c1ccc(CNC(=O)c2cccnc2Oc2ccc3nonc3c2)cc1
not listed: [16]
inactive: all other assays above

c1ccc(C[n+]2cccc3ccccc32)cc1
inactive: [2] | [5] | [8] | [12] | [17] | [18] | [19]
active: [1] 178 µM | [3] 115 µM | [4] 100 µM | [6] 32.8 µM | [7] 167 µM | [9] 36.8 µM | [10] 54.8 µM | [11] 20.6 µM | [13] 109 µM | [14] 87 µM | [15] 106 µM | [20] 68.9 µM

COc1cccc([C@H](O)C2CCN(CCc3ccc(F)cc3)CC2)c1OC
active: [1] 75.2 µM | [10] 105 µM | [13] 102 µM | [14] 103 µM
not listed: [16]
inactive: all other assays above

CCO[Si](CCCNC(N)=O)(OCC)OCC
not listed: [16]
inactive: all other assays above

O=C(O)c1ccccc1C(=O)OCc1ccccc1
not listed: [16]
inactive: all other assays above

Cc1c2ccccc2c(C)c2c1ccc1ccccc12
inactive: [7] | [12] | [17] | [19]
active: [1] 44.6 µM | [2] 77.3 µM | [3] 56.1 µM | [4] 74.5 µM | [5] 49.3 µM | [6] 95.7 µM | [8] 0.069 µM | [9] 6.16 µM | [10] 40.3 µM | [11] 21.5 µM | [13] 35.8 µM | [14] 74 µM | [15] 19.8 µM | [18] 0.355 µM | [20] 54.7 µM

COc1cc(C(=O)NC2CCN(C)CC2)ccc1Nc1ncc2c(n1)N(C1CCCC1)CC(F)(F)C(=O)N2C
not listed: [16]
inactive: all other assays above

CN1C(=O)CC[C@H]1c1cccnc1
not listed: [16]
inactive: all other assays above
